Reference: PubChem BioAssay AID588676 (Johns Hopkins Ion Channel Center, 2011)
The campaign covered roughly 310,000 compounds. About 3,900 (1.3%) were called active. The sample holds actives, similar compounds and a random draw of the others, so the mix is not that of the screen.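 How the source made its calls: active means calcium-response B-score plate-corrected more than 3 library SD below zero, starting fluorescence within 5 deviations, no agonist response on first addition; inactive means the rest.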

Each molecule was assayed against Mas-related G-protein coupled receptor member X1 (Homo sapiens) (UniProt Q96LB2) (assay: blockade of BAM8-22-evoked MrgX1 calcium response – HEK293 cells, Fluo-4 calcium flux, primary screen (AID 588676;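 on B-score: peak minus trough fluorescence over baseline after final BAM8-22 challenge near maximal dose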)). Conditions: Fluo-4, BAM8-22 antagonism, at 10 µM; stronger effect = lower value.
Sequence of Mas-related G-protein coupled receptor member X1 (Homo sapiens) (Q96LB2 whole entry, looked up): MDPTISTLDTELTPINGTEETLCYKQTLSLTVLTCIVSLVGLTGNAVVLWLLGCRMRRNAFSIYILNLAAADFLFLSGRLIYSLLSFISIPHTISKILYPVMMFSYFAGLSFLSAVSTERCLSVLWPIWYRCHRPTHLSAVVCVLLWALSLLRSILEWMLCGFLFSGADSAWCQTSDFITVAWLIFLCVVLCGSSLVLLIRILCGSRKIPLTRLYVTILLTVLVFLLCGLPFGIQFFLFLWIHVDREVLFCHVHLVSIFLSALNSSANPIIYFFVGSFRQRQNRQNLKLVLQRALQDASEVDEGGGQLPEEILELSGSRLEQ

B-score, inactive:
CC1(C)Cc2c(C#N)c(SCc3nc4ccccc4[nH]3)nc(N3CCOCC3)c2CO1, Cc1cccc(Nc2nc(-c3ccccc3)cs2)n1, CC(C)CC(O)C1CCN(C(=O)CCc2nnc(-c3ccc4c(c3)OCO4)o2)CC1 (configuration not stated), CCOc1ccccc1OCC(=O)Nc1ccccc1C(=O)NC1CC1, O=C(CN(C(=O)c1csnn1)c1cccc(F)c1)NCc1ccc(F)cc1, Oc1cc2c(cc1O)CN(C(=S)NCCc1ccc(Cl)cc1)CCC2, Cc1ccn2c(=O)nc(SCC(=O)NCc3ccc(F)cc3)nc2c1, O=C(O)c1ccc(Cn2c(=S)[nH]c3cc(Cl)ccc3c2=O)cc1, Cc1nnc(SCC(=O)Nc2ccc(S(=O)(=O)Nc3ccc(Cl)nn3)cc2)s1, O=C(CN1CCN(c2ccc(O)cc2)CC1)Nc1ccc(-c2ccccc2)cc1, CCN(CC)c1ccc(C(=O)NNC(=O)CCc2nc3ccccc3c(=O)[nH]2)cc1, Cc1ccc(N2C(=O)C3C4C=CC(CC4)C3C2=O)cc1Br (configuration not stated), COc1cc(N)c(Cl)cc1C(=O)OCC(=O)c1ccc2c(c1)NC(=O)CO2, Cc1cc(Cl)ccc1NC(=S)NCCCN1CCCC1=O, O=C(N/N=C/c1cc(Cl)cc([N+](=O)[O-])c1O)C(O)(c1ccccc1)c1ccccc1, COc1ccc(C)cc1NC(=S)N1CCOCC1, CCCCN(CC)CCNC(=O)c1[nH]c(C)c(C(C)=O)c1C, O=C(NCc1ccc2c(c1)OCO2)c1sccc1Br, CCN(CC(=O)Nc1cc(Cl)ccc1C)C(=O)CSCc1ccc(C)cc1, Cc1ccccc1S(=O)(=O)N1[C@@H](c2cccc(Cl)c2)C(C(=O)O)=CC[C@H]1c1ccc(Cl)cc1, COc1ccc(CC(=O)NCc2nnc(SCC(=O)Nc3nccs3)n2C)cc1, COc1ccccc1C(=O)N/C(=C/c1ccco1)C(=O)Nc1ccc(C(=O)O)cc1, C#C[C@]1(O)CC[C@H]2[C@@H]3CCC4=CC(=O)CC[C@@H]4[C@H]3CC[C@@]21CC, CCOC(=O)Cn1c(O)c(N=NC(=O)CNC(=O)Cc2ccccc2)c2ccccc21, CC(C)CNC(=O)COC(=O)/C=C/c1ccco1, COc1cc(CN(C)Cc2nc3cc(C(F)(F)F)ccc3c(=O)[nH]2)ccc1OC(F)F, Cc1cc(NC(=O)/C=C/C(=O)N(c2ccccc2C)C(C(=O)NC2CCCC2)c2ccc(F)cc2)no1 (configuration not stated), COc1ccc(N2CCN(C(=O)CN3C(=O)COc4ccccc43)CC2)cc1, CN(C)c1ccc(-n2cccc2/C=N/n2cnnc2)cc1, CC1(C)C(C=C(Cl)Cl)C1C(=O)NC(O)C(=O)c1ccccc1 (configuration not stated), Oc1ccccc1C=NC1CCCCC1N=Cc1ccccc1O (configuration not stated), CC1CCN(Cc2nc(-c3ccc(Cl)cc3)no2)CC1, CN(C)N1C(N)=C(C#N)C(c2ccc(Br)cc2)C2=C1CCCC2=O (configuration not stated), CN(C)c1ccc(C(CC(=O)O)C(=O)O)cc1 (configuration not stated), O=C(CSc1nnc(Cc2ccccc2)n1-c1ccccc1)N1CCOCC1, CCOc1ccc(NC(=O)Nc2ccc(N(C)C(C)=O)cc2)cc1, CCN1CCN(CCNC(=O)c2ccc3c(c2)NC(=O)/C(=C\c2ccc(OC)c(OC)c2)S3)CC1, Cc1ccc(OC(=O)CCC(=O)Nc2ccc(Br)cc2)cc1, CN1CCN(Cc2c(C(=O)N3CCc4ccccc4C3)nc3ccc(Cl)cn23)CC1, Cc1ccc(S(=O)(=O)NC(=O)Nc2nc(-c3ccc(F)c(F)c3)cs2)cc1, COc1ccc(/C=C2\SC(=S)N(CCC(=O)Nc3ccccn3)C2=O)cc1OC, CCOC(=O)C1CN(S(=O)(=O)c2ccc(OC)cc2)c2cc(Cl)ccc2O1 (configuration not stated), O=c1[nH]n2c(=O)c3c([nH]c2c1N=Nc1ccccc1)CCC3, COC(=O)c1sccc1NC(=O)CSc1ccccc1NS(=O)(=O)c1cc(Cl)ccc1Cl, O=C(NCC(c1cccs1)N1CCOCC1)c1cc(Cl)ccc1[N+](=O)[O-] (configuration not stated), CCN(Cc1ccccc1)S(=O)(=O)c1cc(C(=O)O)ccc1OC, COc1ccc(-c2cc(C(F)(F)F)nc(S(C)(=O)=O)n2)cc1OC, Cc1ccc(CNC(=O)C2CC(=O)N(C3CCCCCCC3)C2)cc1 (configuration not stated), O=C(CCN1C(=O)C2C3C=CC(C3)C2C1=O)Oc1ccc2ccccc2c1 (configuration not stated), CCOC(=O)N1CCN(S(=O)(=O)c2ccc(OC)cc2)CC1, C=CCOc1cccc(CNCc2cccnc2)c1, Cc1cc2nc(-c3ccc(NC(=O)c4cccnc4)cc3)oc2cc1C, O=C(CCCN1C(=O)c2ccccc2C1=O)Oc1ccc(Cl)cc1, O=C(NNC(=O)c1cccnc1)Nc1ccccc1

B-score, active:
O=[N+]([O-])c1ccc2c(c1)Nc1nc3ccccc3nc1N2 -4.67, COc1cccc(-c2cc(C(=O)N/N=C/c3ccc(OC)c(COC(C)=O)c3)c3ccccc3n2)c1 -7.49, CCCn1c(=O)c2ccccc2n2c(SCC(=O)/C(C#N)=C(\C)N)nnc12 -7.91, CCOC(=O)N1CCN(C(=O)c2cn(C)c3ccc(S(=O)(=O)N4CCCC4)cc3c2=O)CC1 -6.83, CC(=O)N(C)c1ccc(NC(=O)C(F)(F)F)cc1 -7.18, CCN(CC)c1ccc(NC(=O)c2ccc(=O)[nH]c2)cc1S(=O)(=O)Nc1ccc(OC)cc1 -4.78, COc1cc([N+](=O)[O-])ccc1NC(=S)N1CCN(c2ccccn2)CC1 -5.85, COCCCNC(=O)C1CCN(c2ccc(N3CCOCC3)nn2)CC1 -6.39, O=c1cc(CO)oc(C(Nc2cccc([N+](=O)[O-])c2)c2ccccn2)c1O (configuration not stated) -4.59, Cc1ccccc1OCC(=O)NNC(=O)c1cc(S(=O)(=O)N(C)C)ccc1N1CCCC1 -7.66, O=[N+]([O-])c1cc(Cl)cc(/C=N/NC(=S)Nc2cc(S(=O)(=O)N3CCOCC3)ccc2Cl)c1O -7.04, N#Cc1ccc(OCc2nnc(-c3ccc([N+](=O)[O-])cc3)o2)cc1 -5.3, CN(c1cccc(NC(=O)Nc2ccc(Cl)cc2)c1)S(C)(=O)=O -8.9
